The values below are quoted from earlier work in PubChem BioAssay AID977610 (Shanghai Institute of Organic Chemistry, 2013).

Among all 3,600 compounds or so, about 3,600 (100%) were called active. The limit is not given here; nearly all actives have Ki up to about 18000 µM. The set was probably picked from earlier hits. Some of the results follow. Numbered stars: 1 amine (or outer) side, 2 acyl side, 3 side chain; on linkers, the order of the positions; unused ones are H or OH. Square brackets hold non-standard residues; d marks the D form. Peptide text beside a SMILES is read from it. LeuΨ(S-CHOHCH2)Ala = CC(C)C[C@H](N[*:1])[C@@H](O)C[C@@H](C)C(=O)[*:2]; Orn(CH(NH2)2) = NC(N)NCCC[C@H](N)C(=O)O; Sta = CC(C)C[C@H](N)[C@@H](O)CC(=O)O

A short description of this data set: PubChem AID 977610. The following applies: PDB protein-ligand complexes, literature Ki.

In the case of `O=[N+]([O-])c1cccc2ncccc12`, for the setting “protein: PDE10A2, PDB entry 4lm1”, the Ki was 590 µM (active). Consider `Nc1nc(N)c2cc(CNc3cc(Cl)ccc3Cl)cnc2n1`, for which the Ki is, setting by setting: (protein: Dihydrofolate reductase(Q35S, N64F mutants), PDB entry 3oaf) 0.0016 µM (active); (protein: human Dihydrofolate reductase, DHFR, PDB entry 4g95) 0.0244 µM (active).

Take `CC[C@H](C)[C@H](NC(=O)[C@H](CCC(=O)O)NC(=O)[C@H](CCC(=O)O)NC(=O)[C@@H](NC(=O)[C@@H](N)CCCCN)[C@@H](C)O)C(=O)N[C@@H](CO)C(=O)N[C@@H](CCC(=O)O)C(=O)N[C@H](C(=O)N[C@@H](CC(N)=O)C(=O)N[C@@H](CC(C)C)[C@@H](O)CC(=O)N[C@H](C(=O)N[C@@H](C)C(=O)N[C@@H](CCC(=O)O)C(=O)N[C@@H](Cc1ccccc1)C(=O)O)C(C)C)C(C)C` (H-KTEEISEVN[Sta]VAEF-OH): the Ki (protein: Memapsin 2(?-secretase 1), PDB entry 1xn3) was 0.04 µM (active).

For the compound `CC[C@H](C)[C@H](NC(=O)[C@H](CO)NC(=O)[C@H](CCCCNC(C)=O)NC(=O)[C@H](Cc1ccccc1)NC(=O)[C@@H](NC(=O)[C@H](CCC(=O)O)NC(=O)[C@H](Cc1ccc(O)cc1)NC(=O)[C@@H](NC(=O)[C@@H](N)CCCNC(N)N)[C@@H](C)O)[C@@H](C)O)C(=O)N[C@@H](CCSC)C(=O)N[C@@H](CCCCN)C(=O)N[C@@H](CCCCN)C(=O)N[C@@H](CO)C(=O)O` (H-[Orn(CH(NH2)2)]TYETFK(Ac)SIMKKS-OH), where the note is “protein: Bromodomain-containing protein 4, PDB entry 2lsp”, the Ki was 274 µM (active). On to `CC(C)C[C@H](NC(=O)[C@H](CC(N)=O)NC(=O)[C@@H](NC(=O)[C@H](CCC(=O)O)NC(=O)[C@H](CO)NC(=O)[C@H](Cc1c[nH]c2ccccc12)NC(=O)[C@@H](N)Cc1c[nH]c2ccccc12)C(C)C)[C@@H](O)C[C@@H](C)C(=O)N[C@@H](C)C(=O)N[C@@H](CCC(=O)O)C(=O)N[C@@H](Cc1ccccc1)C(=O)O` (H-WWSEVN[LeuΨ(S-CHOHCH2)Ala]AEF-OH), for which the Ki (protein: Memapsin 2(?-secretase 1), PDB entry 1xn2) is 3e-05 µM (active). Take `CN(C[C@H]1O[C@@H](n2ccc(=O)[nH]c2=O)C[C@@H]1O)C(c1ccccc1)c1ccccc1`: the Ki (protein: Deoxyuridine 5'-triphosphate nucleotidohydrolase, putative, PDB entry 3t70) is 0.5 µM (active). With `Cn1ccnc1[C@@H](NC[C@H]1O[C@@H](n2ccc(=O)[nH]c2=O)C[C@@H]1O)c1ccccc1`, the Ki (protein: Deoxyuridine 5'-triphosphate nucleotidohydrolase, putative, PDB entry 3t6y) is 3 µM (active). `O=c1ccn([C@H]2C[C@H](O)[C@@H](CNC(c3ccccc3)(c3ccccc3)c3ccccc3)O2)c(=O)[nH]1`: the inhibitory constant (Ki) (protein: Deoxyuridine 5'-triphosphate nucleotidohydrolase, putative, PDB entry 3t60) is 0.2 µM (active). Regarding `O=c1ccn([C@H]2C[C@H](O)[C@@H](CNC(c3ccccc3)c3ccccc3)O2)c(=O)[nH]1`, the Ki (protein: Deoxyuridine 5'-triphosphate nucleotidohydrolase, putative, PDB entry 3t64) is 0.2 µM (active). In the case of `COC(=O)N[C@H](C(=O)N/[N+](=C\c1ccc(-c2ccsc2)cc1)CCC[C@@]1(O)Cc2ccc(cc2)CC/C=C\NC(=O)[C@H](C(C)C)NC1=O)C(C)(C)C`, the Ki (protein: HIV-1 protease, PDB entry 4cpw) was 0.0315 µM (active). With `COC(=O)N[C@H](C(=O)N/[N+](=C\c1ccc(C2=CCSC2)cc1)CCC[C@@]1(O)Cc2ccc(cc2)C/C=C\CNC(=O)[C@H](C(C)C)NC1=O)C(C)(C)C`, the Ki (protein: HIV-1 protease, PDB entry 4cpu) is 0.0295 µM (active).

Consider `CCOP(=O)(COc1ccc(C[C@H](NC(=O)O[C@H]2CO[C@H]3OCC[C@H]32)[C@H](O)CN(CC(C)C)S(=O)(=O)c2ccc(OC)cc2)cc1)OCC`, for which the Ki was 0.00011 µM (active) (protein: HIV-1 Protease, PR1 E35EE (VPR1), PDB entry 4m8y) and 6.3e-05 µM (active) (protein: HIV-1 Protease, PR2 (VPR2), PDB entry 4m8x). In the case of `CC(C)CN(C[C@@H](O)[C@H](Cc1ccccc1)NC(=O)O[C@H]1CO[C@H]2OCC[C@H]21)S(=O)(=O)c1ccc(C(N)=O)cc1`, the Ki (protein: Protease, PDB entry 4i8z) is 8.9e-06 µM (active). For the compound `CC(C)CN(C[C@@H](O)[C@H](Cc1ccccc1)N[C@@H](O)O[C@H]1CO[C@H]2OCC[C@H]21)S(=O)(=O)c1ccc(C(=O)O)cc1`, the Ki (protein: Protease, PDB entry 4i8w) is 1.27e-05 µM (active). In the case of `NC1NC(=O)c2[nH]cc(CN3C[C@H](CO)[C@@H](O)C3)c2N1` (stereo partly drawn), the Ki (protein: Purine nucleoside phosphorylase (W16Y, W94Y, W178Y, H257W mutation), PDB entry 4eb8) was 0.000151 µM (active).

For the compound `NC1N[C@@](c2cccc(-c3cncnc3)c2)(c2ccnc(C(F)F)c2)c2cccc(F)c21` (stereo partly drawn), the Ki (protein: BETA-SECRETASE 1, PDB entry 4b05) was 0.0261 µM (active).

Take `CCC(CC)O[C@@H]1C=C(C(=O)O)C[C@H](NC(N)N)[C@H]1NC(C)=O`: the Ki (protein: Neuraminidase, PDB entry 4ks2) was 0.00046 µM (active). In the case of `CCC(CC)O[C@@H]1CC(C(=O)O)=C[C@H](N)[C@H]1NC(C)=O`, the Ki (protein: Neuraminidase, PDB entry 4ks1) was 0.0015 µM (active). With `Cc1onc(-c2ccccc2Cl)c1C(=O)NCC(=O)O`, the inhibition constant Ki (protein: AmpC beta-lactamase, PDB entry 4kz5) was 10000 µM (active). As for `C[C@@H](O)c1nc2cnc3[nH]ccc3c2n1C1CCC(CC#N)CC1` (stereo partly drawn), the Ki (protein: Tyrosine-protein kinase JAK1, PDB entry 4ivc) is 0.0001 µM (active).

Take `C[C@@H](O)c1nc2cnc3[nH]ccc3c2n1C1CCC(C#N)CC1` (stereo partly drawn): the Ki by setting is: (protein: Tyrosine-protein kinase JAK1, PDB entry 4ivb) 0.0019 µM (active); (protein: Tyrosine-protein kinase JAK2, PDB entry 4iva) 0.0684 µM (active). On to `COc1ccc(C2CCCC3N=C(Nc4ccc(N5CCN(C)CC5)cc4)NN32)cc1` (stereo not drawn), for which the Ki (protein: Tyrosine-protein kinase JAK2, PDB entry 4jia) was 0.0006 µM (active).

As to `CC(=O)N[C@H]1[C@H]([C@H](O)[C@H](O)CO)OC(C(=O)O)C[C@@H]1NC(N)N` (stereo partly drawn), where the note is “protein: Human Sialidase Neu2, PDB entry 2f0z”, the Ki was 17 µM (active).

Turning to `CC(=O)N[C@H]1[C@H]([C@H](O)[C@H](O)CO)O[C@@H](C(=O)O)C[C@@H]1N=C(N)N`, the Ki (protein: Neuraminidase from the B-Lyon-CHU-15.216-2011 virus, PDB entry 4cpz) is 0.0209 µM (active). With `CC(=O)N[C@H]1[C@H]([C@H](O)[C@H](O)CO)OC(C(=O)O)C[C@@H]1O` (stereo partly drawn), the Ki (protein: Trypanosoma cruzi trans-sialidase, PDB entry 1ms0) is 1230 µM (active) and the Ki (protein: human cytosolic sialidase Neu2, PDB entry 1vcu) was 140 µM (active).

As for `CCC(CC)(NC(=O)C(C)C)C(=O)N[C@@H](CCCNC(N)N)C(=O)NC1(C(=O)NC(c2ccccc2)c2ccccc2)CCCC1`, under “protein: WD repeat-containing protein 5, PDB entry 4gm3”, the Ki was 0.001 µM (active). For the compound `CCC(CC)(NC(=O)C(C)C)C(=O)N[C@@H](CCCNC(N)N)C(=O)NC1(C(=O)NC(c2ccc(F)cc2)c2ccc(F)cc2)CCCC1`, where the note is “protein: WD repeat-containing protein 5, PDB entry 4gm8”, the Ki was 0.001 µM (active). For the compound `C[C@](COC(=O)CCCCC(=O)O)([C@@H](NCCC=O)C(=O)O)S(=O)O`, the Ki (protein: SHV-1 beta-lactamase, PDB entry 4mbf) is 1.7 µM (active).

For `C[C@H](C(=O)O)c1ccc2c(c1)[nH]c1ccc(Cl)cc12`, for the setting “protein: E. coli sliding clamp, DNA polymerase III subunit beta, PDB entry 4mjr”, the Ki was 283 µM (active).

The term Ki denotes the equilibrium dissociation constant of an inhibitor or competing ligand from its target.
